Some test systems named below: HCT-15 colon; HT29 colon; SNB-75 CNS; SNB-19 CNS; U251 CNS; PC-3 prostate; SK-MEL-5 melanoma; UACC-62 melanoma; LOX IMVI melanoma; SK-MEL-28 melanoma; SK-MEL-2 melanoma; SN12C renal; UO-31 renal; TK-10 renal; ACHN renal; CAKI-1 renal; A498 renal; CCRF-CEM leukemia; MOLT-4 leukemia; EKVX NSCLC.
Common to all, as to experiment: NCI-60 one-dose screen, 48 h (100 = growth as untreated, 0 = no growth, -100 = all killed)
Conditions in all cases: 10 µM

The panel holds about 83,000 compounds, 20% with a hit somewhere; the sample as a whole holds those more often.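 In brief: 96-well plates, 48 h treatment, single concentration, percent growth endpoint.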 Unmarked numbers belong to inactive results. Calls of active or inactive are those of the source. The calls were made as follows: active = growth percent below 10; inactive = the rest.

The record followed here is PubChem BioAssay (NCI).

For the compound `O=C(CSc1nnc(-c2ccc3nc(-c4ccc(Cl)cc4)[nH]c3c2)o1)Nc1ccc(Cl)cc1`, the growth was -84% (active) with HCT-15 colon; -35.4% (active) with HT29 colon; 58% with SNB-75 CNS; -49.4% (active) in the experiment on SNB-19 CNS; -57.7% (active) in the experiment with U251 CNS; -7.65% (active) in the experiment on PC-3 prostate. Also, the growth in the experiment on SK-MEL-5 melanoma was -68.9% (active); in the experiment on UACC-62 melanoma, -87.1% (active); with LOX IMVI melanoma, -99.2% (active); in the experiment with SK-MEL-28 melanoma, -76.9% (active); in the experiment on SK-MEL-2 melanoma, -25.2% (active); in the experiment with SN12C renal it was -93.7% (active). Also, the growth was -45.4% (active) in the experiment on UO-31 renal; 50.7% in the experiment on TK-10 renal; -89.7% (active) in the experiment on ACHN renal; -35.6% (active) in the experiment on CAKI-1 renal; 26% in the experiment with A498 renal; -1.24% (active) in the experiment with CCRF-CEM leukemia. Moreover, the growth with MOLT-4 leukemia was -4.88% (active).

For the compound `CN1CCN(c2ccc(Nc3nc(NCCNC(=O)c4ccc(C(F)(F)F)cc4)c4sccc4n3)cc2)CC1`, the growth with HCT-15 colon is -42.6% (active); in the experiment with HT29 colon, -67% (active); in the experiment on SNB-75 CNS, -10.7% (active); in the experiment with SNB-19 CNS, 31.5%; with U251 CNS, -17.7% (active); with PC-3 prostate, 41%. The growth is -99.5% (active) in the experiment with SK-MEL-5 melanoma; -89.7% (active) in the experiment with UACC-62 melanoma; -93.9% (active) in the experiment on LOX IMVI melanoma; -96.3% (active) in the experiment with SK-MEL-28 melanoma; -41.9% (active) with SK-MEL-2 melanoma; 73.6% in the experiment on SN12C renal. Also, the growth with UO-31 renal is 4.76% (active); in the experiment on TK-10 renal, 12%; with ACHN renal, 10.7%; in the experiment on CAKI-1 renal, 22.5%; with A498 renal it was 69%; in the experiment on CCRF-CEM leukemia, -31.1% (active).

As to `COc1ccc(-c2cc(-c3cc(C(=O)c4ccccc4)n4ccc(C)cc34)nc(N)c2C#N)cc1`, the growth in the experiment with HCT-15 colon was 78%; in the experiment with HT29 colon, 75%; in the experiment on SNB-75 CNS, 91.5%; with SNB-19 CNS, 45.1%; in the experiment with U251 CNS, 45.4%; in the experiment on PC-3 prostate it was 63.5%. Moreover, the growth in the experiment on SK-MEL-5 melanoma is 67.7%; in the experiment with UACC-62 melanoma, 64.6%; in the experiment with LOX IMVI melanoma, 51.3%; in the experiment on SK-MEL-28 melanoma it was 87.6%; in the experiment with SK-MEL-2 melanoma, 84.8%; with SN12C renal, 70%. Moreover, the growth in the experiment on UO-31 renal was 65%; with TK-10 renal, 92.4%; in the experiment with ACHN renal, 56.4%; with CAKI-1 renal, 69.9%; in the experiment with A498 renal it was 127%; in the experiment on CCRF-CEM leukemia, 98.3%. In addition, the growth with MOLT-4 leukemia is 93.8%.

Turning to `CC[C@]12C=CCN3CC[C@@]4(c5cc(C#CCNc6ccc(C)c(Nc7nccc(-c8cccnc8)n7)c6)c(OC)cc5N(C)[C@H]4[C@@](O)(C(=O)OC)[C@@H]1OC(C)=O)C32` (stereo not given in full), the growth with HCT-15 colon was 25.9%; in the experiment on HT29 colon, 25.8%; in the experiment on SNB-75 CNS it was 77.7%; in the experiment with SNB-19 CNS it was 48.1%; with U251 CNS, 40.8%; in the experiment on PC-3 prostate, 37.5%. Also, the growth in the experiment on SK-MEL-5 melanoma was 32.1%; in the experiment with UACC-62 melanoma it was 69.4%; in the experiment on LOX IMVI melanoma, 38.6%; in the experiment with SK-MEL-2 melanoma, 61.7%; with EKVX NSCLC, 55.9%; with SN12C renal it was 45.3%. Moreover, the growth with UO-31 renal is 46.9%; with TK-10 renal, 88%; with ACHN renal it was 51.4%; in the experiment with CAKI-1 renal, 40.4%; in the experiment with A498 renal, 68.1%; in the experiment with CCRF-CEM leukemia it was 18.8%. Besides, the growth in the experiment on MOLT-4 leukemia was 37.9%.

For the compound `O=C(c1ccc(O)cc1)C1[C@H](c2ccccc2Br)[C@@H](c2ccccc2)NC12C(=O)Nc1ccc(Br)cc12` (stereo not given in full), the growth is 36.8% with HCT-15 colon; 26.8% in the experiment with HT29 colon; 31.5% with SNB-75 CNS; 53.4% in the experiment with SNB-19 CNS; 26.5% in the experiment with U251 CNS; 23.3% in the experiment on PC-3 prostate. Moreover, the growth in the experiment on SK-MEL-5 melanoma is 56.9%; in the experiment with UACC-62 melanoma, 42.3%; with LOX IMVI melanoma, 15.8%; with SK-MEL-28 melanoma it was 77.7%; in the experiment on SK-MEL-2 melanoma it was 38.1%; with SN12C renal, 15.1%. For the same compound, the growth with UO-31 renal is 35.8%; in the experiment on TK-10 renal, 76.2%; in the experiment with ACHN renal, 37.9%; with CAKI-1 renal, 24.1%; in the experiment with A498 renal, 80.5%; with CCRF-CEM leukemia it was 31.4%. In the experiment on MOLT-4 leukemia, the growth is 11%.

`CC1(c2ccccc2)NC(=O)N(CC(=O)Nc2ccc(C(=O)/C=C/C=C/c3ccccc3)cc2)C1=O` (stereo not given): the growth with HCT-15 colon is 12.8%; in the experiment on HT29 colon, 25.4%; with SNB-75 CNS, 54.9%; in the experiment on SNB-19 CNS, 61.6%; with U251 CNS, 14.7%; in the experiment with PC-3 prostate, 36.4%. Further, the growth with SK-MEL-5 melanoma was 51.6%; with UACC-62 melanoma, 43.1%; with LOX IMVI melanoma it was 26%; with SK-MEL-28 melanoma, 70.9%; with SK-MEL-2 melanoma it was 90%; in the experiment with SN12C renal it was 66.9%. The growth with UO-31 renal was 54.9%; in the experiment with TK-10 renal, 84.6%; with ACHN renal it was 48.4%; with CAKI-1 renal, 63.2%; in the experiment with A498 renal it was 70.6%; in the experiment with CCRF-CEM leukemia, 32.4%. In the experiment on MOLT-4 leukemia, the growth is 18.6%.

On to `COc1cc2c(cc1OC)CN(CCCCOc1cc(O)c3c(=O)cc(-c4ccccc4)oc3c1)CC2`, for which the growth in the experiment with HCT-15 colon was 21.4%; in the experiment on HT29 colon, -6.93% (active); with SNB-75 CNS, 98.9%; in the experiment on SNB-19 CNS, 78.3%; in the experiment on U251 CNS, 49.8%; in the experiment on PC-3 prostate, 63.1%. The growth in the experiment with SK-MEL-5 melanoma is 17.1%; with UACC-62 melanoma it was 40.4%; in the experiment on LOX IMVI melanoma, -66.1% (active); in the experiment on SK-MEL-28 melanoma it was -8.78% (active); in the experiment with SK-MEL-2 melanoma, 66.6%; in the experiment with EKVX NSCLC it was 76.6%. For the same compound, the growth in the experiment with UO-31 renal was 51%; in the experiment with TK-10 renal it was 117%; in the experiment on ACHN renal, 66.8%; with CAKI-1 renal it was 56.9%; in the experiment on A498 renal it was 127%; with CCRF-CEM leukemia it was 32.2%. Also, in the experiment with MOLT-4 leukemia, the growth was 20.2%.

Regarding `CC1(C)CC[C@]2(C(=O)O)CC[C@]3(C)C(=CC[C@@H]4[C@@]5(C)C/C(=C/c6ccncc6)[C@H](O)C(C)(C)[C@@H]5CC[C@]43C)[C@@H]2C1`, the growth was 15.7% in the experiment on HCT-15 colon; 35.3% in the experiment on HT29 colon; 35.5% in the experiment on SNB-75 CNS; 41.8% in the experiment with SNB-19 CNS; 28.9% in the experiment with U251 CNS; 28.2% with PC-3 prostate. The growth in the experiment on SK-MEL-5 melanoma was -23.2% (active); in the experiment on UACC-62 melanoma it was 52.6%; with SK-MEL-28 melanoma, 46.3%; with SK-MEL-2 melanoma it was 55.4%; in the experiment with EKVX NSCLC it was 30.1%; in the experiment on SN12C renal, 55%. Moreover, the growth is 32.9% with UO-31 renal; 46.9% with TK-10 renal; 25.7% in the experiment with ACHN renal; 35.6% in the experiment with CAKI-1 renal; 65% in the experiment with A498 renal; 21% with CCRF-CEM leukemia.
